Source: PubChem BioAssay AID1159580 (chemical genetic matrix, 2015)
Among all 5,500 compounds or so, about 2,000 (36%) were called active. Inconclusive results (about 18%) are left out. Cut-off read from the data, not from the text of the source: active = normalized growth mostly below about 0.91 (no sharp cut-off); inconclusive = no clear call, values can overlap the other calls; inactive = mostly above about 0.92. This is one part of the list.

Experiment: chemical genetic growth profiling, strain panel (AID 1159580);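 note: tested at 20 µM; growth read once vehicle control cultures reached saturation at 30 °C; 1 = growth at the plate median or of vehicle wells; lower values mean less growth of the strain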
Settings: S. cerevisiae deletion strains, growth OD

Measured: normalized growth

COc1cc(-c2cc(=O)c3c(O)c(OC)c(OC)c(OC)c3o2)cc(OC)c1OC
inactive: locus YAL021C, strain ccr4, active compounds read low 1.01 | locus YAL026C, strain drs2, active compounds read low 1.01 | locus YAL030W, strain snc1, active compounds read low 1.01 | locus YBL061C, strain skt5, active compounds read low 1.01 | locus YBR009C, strain hhf1, active compounds read low 1.01 | locus YBR023C, strain chs3, active compounds read low 1.01 | locus YBR171W, strain sec66, active compounds read low 1.01 | locus YBR231C, strain swc5, active compounds read low 1.01 | locus YBR279W, strain paf1, active compounds read low 0.998 | locus YCL011C, strain gbp2, active compounds read low 1.01 | locus YCL016C, strain dcc1, active compounds read low 1.01 | locus YCL061C, strain MRC1, active compounds read low 1.03 | locus YCL069W, strain vba3, active compounds read low 1.01 | locus YCR088W, strain abp1, active compounds read low 1.01 | locus YDL005C, strain med2, active compounds read low 1.02 | locus YDL040C, strain nat1, active compounds read low 1.01 | locus YDR001C, strain nth1, active compounds read low 1.01 | locus YDR069C, strain doa4, active compounds read low 1.02 | locus YDR137W, strain rgp1, active compounds read low 0.997 | locus YDR159W, strain sac3, active compounds read low 1.03 | locus YDR195W, strain ref2 1.02 | locus YDR297W, strain sur2, active compounds read low 1.01 | locus YDR334W, strain swr1, active compounds read low 1.01 | locus YDR335W, strain msn5, active compounds read low 1.03 | locus YDR392W, strain spt3, active compounds read low 0.97 | locus YEL003W, strain gim4, active compounds read low 1.01 | locus YEL037C, strain rad23, active compounds read low 1.01 | locus YEL061C, strain CIN8 (second series), active compounds read low 1.01 | locus YER015W, strain faa2, active compounds read low 1.01 | locus YER016W, strain bim1, active compounds read low 1.02 | locus YER111C, strain swi4, active compounds read low 1 | locus YER155C, strain BEM2 (second series), active compounds read low 1 | locus YFR010W, strain ubp6, active compounds read low 1.01 | locus YGL167C, strain pmr1, active compounds read low 1.02 | locus YGL173C, strain kem1, active compounds read low 1.01 | locus YGL227W, strain vid30, active compounds read low 1.01 | locus YGL240W, strain doc1, active compounds read low 1.04 | locus YGL253W, strain hxk2, active compounds read low 1 | locus YHR013C, strain ard1, active compounds read low 1 | locus YHR027C, strain rpn1, active compounds read low 1.01 | locus YHR142W, strain chs7, active compounds read low 0.99 | locus YJL092W, strain hpr5, active compounds read low 1.02 | locus YJL095W, strain BCK1 (second series), active compounds read low 1.01 | locus YJL115W, strain asf1, active compounds read low 1.01 | locus YJL129C, strain trk1, active compounds read low 1 | locus YJL154C, strain vps35, active compounds read low 1.01 | locus YJL164C, strain tpk1, active compounds read low 0.999 | locus YJL166W, strain qcr8, active compounds read low 1.01 | locus YJL187C, strain SWE1, active compounds read low 1.01 | locus YKL160W, strain elf1, active compounds read low 1.01 | locus YKR026C, strain gcn3, active compounds read low 1.01 | locus YKR091W, strain srl3, active compounds read low 1.01 | locus YLL001W, strain dnm1, active compounds read low 1.02 | locus YLL026W, active compounds read low 1.01 | locus YLL041C, strain sdh2, active compounds read low 1.01 | locus YLR027C, strain aat2, active compounds read low 1.01 | locus YLR221C, strain rsa3, active compounds read low 1 | locus YLR258W, strain gsy2, active compounds read low 1.01 | locus YLR262C, strain YPT6 (second series), active compounds read low 1.01 | locus YLR320W, strain mms22, active compounds read low 1.02 | locus YLR342W, strain FKS1, active compounds read low 1.02 | locus YLR357W, strain rsc2, active compounds read low 0.994 | locus YLR370C, strain arc18, active compounds read low 1.02 | locus YLR384C, strain iki3, active compounds read low 1.01 | locus YML120C, strain ndi1, active compounds read low 1 | locus YMR058W, strain fet3, active compounds read low 1 | locus YMR125W, strain sto1, active compounds read low 0.999 | locus YMR129W, active compounds read low 1.01 | locus YMR205C, strain PFK2, active compounds read low 1.02 | locus YMR231W, strain pep5, active compounds read low 1.01 | locus YNL071W, strain lat1, active compounds read low 1 | locus YNL209W, strain ssb2, active compounds read low 1 | locus YNL248C, strain rpa49, active compounds read low 1 | locus YNL322C, strain KRE1 (second series), active compounds read low 1.02 | locus YNR049C, strain mso1, active compounds read low 1.01 | locus YOR001W, strain rrp6, active compounds read low 0.999 | locus YOR070C, strain gyp1, active compounds read low 1 | locus YOR080W, strain dia2, active compounds read low 1.01 | locus YOR083W, strain WHI5, active compounds read low 0.995 | locus YOR106W, strain vam3, active compounds read low 1 | locus YOR265W, strain rbl2, active compounds read low 1.01 | locus YOR270C, strain vph1, active compounds read low 0.99 | locus YOR290C, strain snf2, active compounds read low 0.933 | locus YPL051W, strain arl3, active compounds read low 1 | locus YPL078C, strain atp4, active compounds read low 0.999 | locus YPL106C, strain sse1, active compounds read low 1.03 | locus YPL240C, strain hsp82, active compounds read low 1.01
